# According to the supplement of paper PMC13380429:
# Tested on: Vero E6 infected with SARS-CoV-2
# Assay: inhibition of SARS-CoV-2 cytopathic effect; higher = more antiviral protection, active = above 15
# Conditions: 48 h
SMILES,inhibition of SARS-CoV-2 cytopathic effect (1 nM),inhibition of SARS-CoV-2 cytopathic effect (8.33 nM),inhibition of SARS-CoV-2 cytopathic effect (100 nM),inhibition of SARS-CoV-2 cytopathic effect (833.33 nM),inhibition of SARS-CoV-2 cytopathic effect (10000 nM)
Fc1cc(-c2cccc3ncc(-c4cnn(C5CCNCC5)c4)nc23)cc(F)c1CN1CCOCC1,1.49% (inactive),2.64% (inactive),-2.32% (inactive),-1.44% (inactive),63.3% (active)
NCCCCCC(=O)O [aminocaproic-acid],-7.62% (inactive),-2.22% (inactive),1.68% (inactive),1.01% (inactive),-2.29% (inactive)
CC(=O)SC[C@@H](C)C(=O)N1CCC[C@H]1C(=O)N[C@@H](Cc1ccccc1)C(=O)O [alacepril],-1.69% (inactive),0.59% (inactive),0.98% (inactive),-1.33% (inactive),-0.44% (inactive)
COP(=O)(OC)OC(c1ccc(Cl)cc1)P(=O)(OC)OC (stereo not given) [mifobate],-4.41% (inactive),-10.9% (inactive),-3.08% (inactive),-2.04% (inactive),-5% (inactive)
CCS(=O)(=O)CCn1c([N+](=O)[O-])cnc1C [tinidazole],-3.22% (inactive),-2.91% (inactive),1.02% (inactive),4.13% (inactive),-0.87% (inactive)
Nc1nc(=O)n([C@@H]2O[C@H](CO)[C@@H](O)[C@@H]2F)cc1I [fiacitabine],-1.38% (inactive),-1.55% (inactive),2.03% (inactive),-1.22% (inactive),-0.56% (inactive)
COc1cn(-c2ccc(-n3cccn3)cc2F)nc(-c2ccnn2-c2ccccc2)c1=O,1.53% (inactive),3.16% (inactive),0.79% (inactive),2.26% (inactive),0.75% (inactive)
CC(C)Nc1cc(-c2c[nH]c(C(=O)N[C@H](CO)c3cccc(Cl)c3)c2)c(Cl)cn1,-2.18% (inactive),0.33% (inactive),-2.23% (inactive),-5.21% (inactive),-6.01% (inactive)
N[C@H](C(=O)O)c1cc(O)no1 [ibotenic-acid],2.28% (inactive),1.34% (inactive),0.56% (inactive),-0.13% (inactive),-0.16% (inactive)
COc1nc(C)cnc1NS(=O)(=O)c1cccnc1-c1ccc(-c2nnco2)cc1 [zibotentan],-2.02% (inactive),-0.17% (inactive),-0.98% (inactive),-3.56% (inactive),-1.47% (inactive)
Cc1nccn1CC1CCc2c(c3ccccc3n2C)C1=O (stereo not given) [ondansetron],3.14% (inactive),0.05% (inactive),-1.38% (inactive),-1.32% (inactive),3.44% (inactive)
CCc1cc2c(c(CC)n1)CCC(=O)N2Cc1ccc(-c2ccccc2-c2nnn[nH]2)cc1,-4.46% (inactive),-5.09% (inactive),-2.79% (inactive),-3.64% (inactive),-0.49% (inactive)
CC1(CN2CCC(n3c(=O)[nH]c4ccccc43)CC2)OCc2ccccc2-n2cccc21 (stereo not given) [zaldaride],4.94% (inactive),-0.44% (inactive),4.25% (inactive),-2.81% (inactive),-4.06% (inactive)
C[C@@H](Oc1ccc2[nH]nc(/C=C/c3cnn(CCO)c3)c2c1)c1c(Cl)cncc1Cl,-0.14% (inactive),-0.97% (inactive),-1.04% (inactive),-13.8% (inactive),-14.7% (inactive)
C/C(O)=C(\C#N)C(=O)Nc1cc(Br)ccc1Br,0.38% (inactive),0.96% (inactive),-1.74% (inactive),2.02% (inactive),1.5% (inactive)
O=S(=O)(O)c1ccc(O)cc1 [4-phenolsulfonic-acid],-2.47% (inactive),0.25% (inactive),0.79% (inactive),-2.18% (inactive),-0.48% (inactive)
CCC1(C2=NCCN2)Cc2ccccc2O1 (stereo not given) [efaroxan],-0.76% (inactive),-1.17% (inactive),-0.66% (inactive),-2.93% (inactive),-3.79% (inactive)
CC1(C)O[C@@H]2[C@@H](CO[C@@]3(COS(N)(=O)=O)OC(C)(C)O[C@@H]23)O1 [topiramate],-1.19% (inactive),1.71% (inactive),-2.21% (inactive),0.74% (inactive),-0.18% (inactive)

SMILES,inhibition of SARS-CoV-2 cytopathic effect (1 nM),inhibition of SARS-CoV-2 cytopathic effect (8.33 nM),inhibition of SARS-CoV-2 cytopathic effect (100 nM),inhibition of SARS-CoV-2 cytopathic effect (833.33 nM),inhibition of SARS-CoV-2 cytopathic effect (10000 nM)
Nc1nc2ccc(Cl)cc2c2nc(-c3ccco3)nn12,3.02% (inactive),1.43% (inactive),-1.65% (inactive),-3.37% (inactive),1.46% (inactive)
COc1ccc(C(CN(C)C)C2(O)CCCCC2)cc1 (stereo not given) [venlafaxine],0.56% (inactive),0.96% (inactive),1.86% (inactive),-0.35% (inactive),-0.29% (inactive)
CN(C)C(=O)Nc1cccc(-c2ccc(N(C)C)cc2)c1 [atglistatin],-1.57% (inactive),-1.64% (inactive),1.22% (inactive),0.77% (inactive),1.31% (inactive)
Nc1nccs1 [aminothiazole],-0.84% (inactive),1.04% (inactive),0.28% (inactive),2.14% (inactive),1.48% (inactive)
COc1ccc(S(=O)(=O)Nc2c(C)cc(C)cc2C)cc1,0.3% (inactive),-0.36% (inactive),2.29% (inactive),2.21% (inactive),0.94% (inactive)
Oc1cccc(Nc2ncc(F)c(Nc3cccc(O)c3)n2)c1,2.79% (inactive),0.2% (inactive),0.24% (inactive),-2.05% (inactive),-5.48% (inactive)
CC(=O)OCC1=C(C(=O)O)N2C(=O)[C@@H](NC(=O)CCCC(N)C(=O)O)C2SC1 (stereo not given in full) [cephalosporin-c-zn],-4.01% (inactive),-0.13% (inactive),-2.05% (inactive),3.87% (inactive),1.87% (inactive)
C=C[C@]1(C)C[C@@H](OC(=O)CS[C@@H]2C[C@H]3CC[C@@H](C2)N3C)[C@]2(C)[C@H](C)CC[C@]3(CCC(=O)[C@H]32)[C@@H](C)[C@@H]1O [retapamulin],-0.46% (inactive),2.42% (inactive),1.21% (inactive),1.93% (inactive),-0.87% (inactive)
Clc1ccc(N2CCN(Cc3c[nH]c4ncccc34)CC2)cc1,-0.1% (inactive),-0.31% (inactive),-2.94% (inactive),1.1% (inactive),-3.38% (inactive)
FC(F)(F)C(F)(F)C(F)(F)N(C(F)(F)C(F)(F)C(F)(F)F)C(F)(F)C(F)(F)C(F)(F)F [perfluamine],-4.49% (inactive),-1.58% (inactive),-5.22% (inactive),-3.78% (inactive),-1.62% (inactive)
O=c1cc(-c2ccc(O)c(O)c2)oc2cc(O)cc(O)c12 [luteolin],1.96% (inactive),0.53% (inactive),-1.61% (inactive),-0.15% (inactive),7.72% (inactive)
NC(=O)c1ncn([C@@H]2O[C@H](CO)[C@@H](O)[C@H]2O)c1N [acadesine],0.23% (inactive),2.34% (inactive),1.8% (inactive),0.21% (inactive),-1.3% (inactive)
Cc1cc(NC(=O)Nc2ccc(F)c(F)c2)n(-c2ccccc2)n1,-0.5% (inactive),-1.46% (inactive),0.29% (inactive),-0.03% (inactive),0.43% (inactive)
CC[N+](CC)(CC)CC(=O)Nc1c(C)cccc1C,-1.18% (inactive),-2.04% (inactive),0.02% (inactive),0.8% (inactive),-0.17% (inactive)
Cc1ccc2c(c1)C1(CCN(CCc3nc(-c4ccccc4)oc3C)CC1)OC(=O)N2,1.69% (inactive),4.93% (inactive),0.82% (inactive),-0.79% (inactive),-7.82% (inactive)
NC(=O)c1cccnc1 [nicotinamide],-0.85% (inactive),1.53% (inactive),-1.16% (inactive),2.49% (inactive),7.29% (inactive)
COc1cc(C)c(/C=C/C(C)=C/C=C/C(C)=C/C(=O)O)c(C)c1C [acitretin],0.15% (inactive),-1.89% (inactive),0.02% (inactive),-0.64% (inactive),-0.58% (inactive)
COc1cc(NC(=O)c2ccccn2)ccc1Cl,-0.99% (inactive),-1.87% (inactive),1.63% (inactive),2.18% (inactive),1.18% (inactive)
